PGC1a acetyl inh: PGC1a acetylation modulation, inhibitor mode | U2OS PGC1a acetylation, AlphaScreen anti-acetyl-lysine; with virally co-expressed GCN5 acetyltransferase | inhibition, % at 15.6 µM | 350,000 tested, 0.17% active;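 active = every replicate shows inhibition of at least 40%; inconclusive = mean inhibition at least 40% but some replicate below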
DENV2 CPE: DENV2-induced cell death inhibition; DENV2-infected cells, cytopathic effect rescue, plate reader; CPE inhibition, % at 9.99 µM; 350,000 tested, 1.7% active; in the data active = CPE inhibition above about 20%, passing the limit was not always enough; inconclusive = no clear call, values can overlap the other calls; tested in BHK-21 cells
miR-122 sensor: blocks miR-122 activity in Huh7 sensor cells; Huh7 miR-122 Renilla luciferase sensor, 48 h; neutral wells = 0, positive control = 100; 340,000 tested, 0.3% active; activation (reporter increase), % at 12.5 µM; AID 602342;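 active = mean replicate activation score at least 90 and every replicate individually at or above 90; inconclusive = only one of the two criteria met; inactive = neither criterion met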;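 note: higher luciferase means less miR-122 activity so hits act as miR-122 inhibitors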
PvdQ inh: P. aeruginosa PvdQ acylase inhibition | purified PvdQ acylase, fluorescence plate reader | inhibition, % at 10 µM | 340,000 tested, 0.063% active; in the data active = inhibition above about 30%, passing the limit was not always enough; inconclusive = no clear call, values can overlap the other calls
C2C12 statin: suppressors of simvastatin-induced myotoxicity in C2C12 myotubes; ATP luminescence, 48 h; scaled: DMSO 0, geranylgeraniol control 100; rescue of ATP level, % at 7.49 µM; 330,000 tested, 0.78% active; AID 602340;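 active = mean ATP rescue above about 67%, or every replicate alone reaching that limit, limit read from the data, passing the limit was not always enough; inconclusive = no clear call, values can overlap the other calls; inactive = mean under the limit and some replicate under it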;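 note: myotubes were challenged with 10 µM simvastatin during compound exposure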
Each line names hits and unclear results; the compound was inactive in the other large screens; [ ] = remark or other dose. Hits are enriched below; roughly 2.2% of the tested compounds scored in any of these assays.

CC(C)(C)NC[C@@H](O)COc1cccc2c1CCCC2=O	DENV2 CPE 30.9 (no result: PGC1a acetyl inh)
COc1cccc(-c2cnc3c(c2)C(=O)N([C@H](C)CO)C[C@H](C)[C@H](CN(C)C(=O)Nc2ccc4c(c2)OCO4)O3)c1	none (no result: PvdQ inh)
O=C(O)C[C@@H]1C=C[C@H](NC(=O)CCN2CCCCC2)[C@H](CO)O1	none (no result: miR-122 sensor, PvdQ inh, C2C12 statin)
CC(C(=O)NCc1ccccc1)n1c(CSCCOc2ccccc2)nc2ccccc21 (stereo not given)	DENV2 CPE 40.3 (no result: PGC1a acetyl inh, miR-122 sensor, PvdQ inh, C2C12 statin)
CCOC(=O)c1cc(-c2ccccc2C)nn1Cc1cc(C)no1	DENV2 CPE 32
CCOC(=O)CNC(=S)N(Cc1cccs1)C1CCCCC1	DENV2 CPE 20.6 (no result: PGC1a acetyl inh, miR-122 sensor, C2C12 statin)
COc1ccccc1-c1nnc(SCC(=O)NC2CCCCC2)o1	none
O=C1C(=C(O)c2ccccc2)C(=O)c2ccccc21	none
CC[C@H](C)C1OC(=O)[C@@H](C)[C@@H](CC)NC(=O)[C@H](C)N(C)C(=O)C(C)(C)C(=O)C(C)NC(=O)[C@H](Cc2ccc(OC)cc2)N(C)C(=O)[C@H](C(C)C)N(C)C(=O)CNC(=O)[C@H](CC(C)C)N(C)C(=O)CNC1=O (stereo not given in full)	PGC1a acetyl inh 74.1 (no result: DENV2 CPE, PvdQ inh)
C[C@@H]1CN([C@@H](C)CO)C(=O)c2cccc(NC(=O)C3CCOCC3)c2O[C@@H]1CN(C)CC1CCCCC1	none (no result: PvdQ inh)
C[C@H]1CN([C@@H](C)CO)C(=O)Cc2cc(NC(=O)C3CC3)ccc2O[C@H]1CN(C)C(=O)Nc1ccc2c(c1)OCO2	none (no result: PvdQ inh)
C[C@@H]1CN([C@@H](C)CO)C(=O)c2cccc(NC(=O)Nc3ccccc3)c2O[C@@H]1CN(C)Cc1ccc2c(c1)OCO2	none (no result: PvdQ inh)
O=C(C1CC1)N1CC[C@H]2[C@H](CO)Nc3ccc(Br)cc3[C@H]21	DENV2 CPE 27 (no result: PvdQ inh)
CCOC(=O)C1=C(C)Nc2ccccc2N=C1NC(=O)c1cccc(S(=O)(=O)N(C)C)c1	C2C12 statin 111 (no result: DENV2 CPE)
CC(C)NC(=O)N(C)C[C@@H]1Oc2ccc(NC(=O)Nc3cccc4ccccc34)cc2C(=O)N([C@@H](C)CO)C[C@H]1C	none (no result: PvdQ inh)
COc1cc(S(=O)(=O)N2CCN(C(=O)c3ccccc3F)CC2)c(OC)cc1NC(C)=O	C2C12 statin 101.8 (no result: DENV2 CPE)
CNC(=O)C[C@@H]1CC[C@H]2[C@@H](COC[C@@H](O)CN2C(=O)c2ccccn2)O1	none (no result: PvdQ inh)
C[C@H](CO)N1C[C@H](C)[C@@H](CN(C)Cc2ccc3c(c2)OCO3)Oc2ccc(NC(=O)Cc3cn(C)c4ccccc34)cc2CC1=O	none (no result: PvdQ inh)
CCC(C)(C)NC(=O)CN(Cc1cccs1)C(=O)CNS(=O)(=O)c1ccc(C)cc1	C2C12 statin 83 (no result: DENV2 CPE)
c1ccc(-c2nc(-c3ccco3)cs2)nc1	C2C12 statin inconclusive (no result: DENV2 CPE)
COc1cccc(-c2ccc([C@H]3[C@@H](CO)N4C(=O)CN(C(=O)C5CCOCC5)C[C@@H]34)cc2)c1	DENV2 CPE 33 (no result: miR-122 sensor, PvdQ inh, C2C12 statin)
C[C@@H]1CN([C@@H](C)CO)C(=O)c2cc(NC(=O)CCCN(C)C)ccc2O[C@@H]1CN(C)Cc1ccccc1	DENV2 CPE 30 (no result: PvdQ inh)
N#C[C@H]1[C@@H](c2ccc(C3=CCCC3)cc2)[C@@H](CO)N1C(=O)C1CCCC1	DENV2 CPE 72 (no result: miR-122 sensor, PvdQ inh)
O=C(CSc1nc2c(oc3ccccc32)c(=O)n1CC1CCCO1)NCc1ccc(F)cc1 (stereo not given)	none
COc1c(OC2OC(C(=O)O)C(O)C(O)C2O)cc(O)c2c(=O)cc(-c3ccccc3)oc12 (stereo not given)	DENV2 CPE 25
CCN(CC)C(=O)C(=O)N/N=C/c1ccc(Br)cc1	C2C12 statin 89 (no result: DENV2 CPE)
O=C(c1ccccn1)N1CC(=O)N2[C@H](CO)[C@@H](c3ccc(C#Cc4ccccc4)cc3)[C@@H]2C1	DENV2 CPE 52 (no result: miR-122 sensor, PvdQ inh, C2C12 statin)
O=C(Nc1ccc(Cl)cc1C(=O)NCc1cccnc1)c1ccco1	none (no result: DENV2 CPE)
C[C@H]1CN([C@@H](C)CO)C(=O)c2cc(C#CC3CC3)cnc2O[C@H]1CN(C)C(=O)Cc1ccccn1	none (no result: PvdQ inh)
CC(=O)c1ccc(OCc2cc(C(=O)NCCN3CCCC(O)C3)no2)cc1 (stereo not given)	none (no result: PGC1a acetyl inh)
Cc1noc(C)c1NC(=O)Nc1ccc2c(c1)C(=O)N([C@H](C)CO)C[C@H](C)[C@@H](CN(C)Cc1ccccc1)O2	DENV2 CPE 23 (no result: PGC1a acetyl inh, PvdQ inh)
Cc1cccc(S(=O)(=O)N2C[C@@H](O)COC[C@@H]3O[C@@H](CC(=O)N4CCN(C)CC4)CC[C@H]32)c1	none (no result: PvdQ inh)
C[C@@H]1CN([C@H](C)CO)C(=O)c2ccccc2-c2ccccc2CO[C@@H]1CN(C)C(=O)Cc1ccccc1	none (no result: miR-122 sensor, PvdQ inh)
COCC(=O)N1[C@H](CO)[C@H](c2ccccc2-c2ccccc2)[C@@H]1C#N	DENV2 CPE 44.6 (no result: miR-122 sensor, PvdQ inh, C2C12 statin)
O=C(O)C1OC(Oc2cc3oc(-c4ccccc4)cc(=O)c3c(O)c2O)C(O)C(O)C1O (stereo not given)	DENV2 CPE inconclusive
OCC1OC(n2cnc3c(SCc4ccccc4)ncnc32)C(O)C1O (stereo not given)	DENV2 CPE 75 (no result: C2C12 statin)
CCCN(C)C[C@H]1Oc2cc(C#Cc3cccnc3)ccc2S(=O)(=O)N([C@H](C)CO)C[C@@H]1C	none (no result: PvdQ inh)
COc1cccc(N2CCN(C(=O)c3cccc(NC4=NC5CS(=O)(=O)CC5S4)c3)CC2)c1 (stereo not given)	DENV2 CPE 34.8
C[C@@H]1CN([C@H](C)CO)C(=O)c2cc(NC(=O)Nc3ccc(F)cc3)ccc2O[C@H]1CN(C)Cc1ccc2c(c1)OCO2	none (no result: PvdQ inh)
CC1CC(C)CN(CCCNC(=O)c2ccc3c(c2)NC(=O)C(N2CCCCC2)S3)C1 (stereo not given)	C2C12 statin 107 (no result: DENV2 CPE)
CC(=O)c1c(C)[nH]c(C(=O)OCC(=O)N(C)c2c(N)n(Cc3ccccc3)c(=O)[nH]c2=O)c1C	DENV2 CPE 143 (no result: PGC1a acetyl inh, miR-122 sensor)
O=C(CC1CC1)Nc1ccc2c(c1)[C@H]1C[C@@H](CC(=O)NC3CCCC3)O[C@H](CO)[C@H]1O2	none (no result: PvdQ inh)
O=C(c1ccccc1F)N1CC[C@@H]2[C@H](CO)Nc3ccc(C#Cc4ccc(F)cc4)cc3[C@@H]21	DENV2 CPE 26 (no result: PvdQ inh)
C[C@H](CO)N1C[C@H](C)[C@@H](CN(C)S(=O)(=O)c2cccs2)Oc2ccc(NC(=O)C3CCCCC3)cc2CC1=O	none (no result: PvdQ inh)
C[C@@H]1CN([C@@H](C)CO)C(=O)c2cc(C#CC3CCCC3)cnc2O[C@H]1CN(C)C(=O)Nc1ccccc1	PGC1a acetyl inh inconclusive, DENV2 CPE inconclusive, C2C12 statin inconclusive (no result: PvdQ inh)
CCC(=O)Nc1ccc2c(c1)C(=O)N(C)C[C@@H](OC)[C@H](C)CN(C(=O)c1ccccn1)[C@H](C)CO2	DENV2 CPE 43 (no result: miR-122 sensor, PvdQ inh)
O=C(C1CCCC1)N1CC(=O)N2[C@H](CO)[C@H](c3ccc(C#Cc4cccc(F)c4)cc3)[C@@H]2C1	none (no result: miR-122 sensor, PvdQ inh, C2C12 statin)
COc1ccc(NC(=O)C2CCCN(C(=O)NC3CCCCC3)C2)cc1OC (stereo not given)	PvdQ inh 34 (no result: PGC1a acetyl inh, DENV2 CPE)
C[C@H](CO)N1C[C@H](C)[C@H](CN(C)S(=O)(=O)c2cccs2)Oc2ccc(NC(=O)Cc3ccccc3)cc2C1=O	none (no result: PvdQ inh)
Cc1ccc(-c2ccc(CN3C(C(C)C)C(=O)N(Cc4cn(Cc5ccco5)nn4)CCS3(=O)=O)cc2)cc1 (stereo not given)	DENV2 CPE 28.0 (no result: PvdQ inh)
COc1ccc(-c2ccc([C@H]3[C@@H](CO)N4CCCCN(CC5CCOCC5)C[C@@H]34)cc2)cc1	DENV2 CPE 24.1 (no result: PvdQ inh)
CN(C)C(=O)C[C@H]1CC[C@@H]2[C@@H](COc3ccc(NC(=O)C4CCCC4)cc3C(=O)N2C)O1	none (no result: miR-122 sensor, PvdQ inh, C2C12 statin)

Assay outcomes (PubChem BioAssay)
